Assay results as given in PubChem BioAssay.
Values joined by “and” are separate entries in the source; they are usually repeats but may differ in a detail not shown here. Equal entries are not always repeated. Where a structure was tested more than once in an assay, its records may differ in their call. Active and inactive are the calls of the source. Cut-off read from the data, not from the text of the source: active = fold change permeability below about 0.7 or above about 1.3; inactive = in between.

Test: compounds altering in vitro BBB leakiness – cell-based, FITC-avidin fluorescence, HTS, primary screen (AID 1963498); note: test concentration not given here
Conditions: brain endothelial barrier, actives lie on both sides

For `CC[C@@H](C(N)=O)N1CCCC1=O`, which fold change permeability is on record?
The fold change permeability was 0.9 (inactive).

For `Nc1ncnc2c1ncn2[C@@H]1O[C@H](COP(=O)(O)CP(=O)(O)OP(=O)(O)O)[C@H](O)C1O` (stereo partly specified), which fold change permeability is on record?
Its fold change permeability is 0.9 (inactive).

With `C[N+](C)(C)CC#CCN1CCCC1=O` as the compound, how does the fold change permeability read?
The fold change permeability was 1 (inactive).

With `COC(=O)[C@@H](N)CCCN=C(N)N[N+](=O)[O-]` as the compound, how does the fold change permeability read?
The fold change permeability was 0.9 (inactive).

With `CCCCCCCCCCCCCC(=O)O[C@@H]1[C@@H](C)[C@@]2(O)[C@@H](C=C(CO)C[C@]3(O)C(=O)C(C)=C[C@@H]23)[C@@H]2C(C)(C)[C@]12OC(C)=O` as the compound, how does the fold change permeability read?
The fold change permeability was 1.1 (inactive).

For `COC(=O)N1CCN(C(=O)Cc2ccc(Cl)c(Cl)c2)C(CN2CCCC2)C1` (stereo unspecified), which fold change permeability is on record?
The fold change permeability was 1.3 (active).

For `Clc1ccc(C(c2ccc(Cl)cc2)n2cc[n+](CC(OCc3ccc(Cl)cc3Cl)c3ccc(Cl)cc3Cl)c2)cc1` (stereo unspecified), which fold change permeability is on record?
The fold change permeability was 1.3 (active).

With `CCCN(CCC)C1Cc2cc(OC)c(OC)cc2C1` as the compound, how does the fold change permeability read?
The fold change permeability was 0.8 (inactive).

Which fold change permeability does the source give for `CCC1(C2=NCCN2)Cc2ccccc2O1` (stereo unspecified) here?
The fold change permeability was 1 (inactive).

With `Cc1ncc(CNC(=O)N(CCCl)N=O)c(N)n1` as the compound, how does the fold change permeability read?
Its fold change permeability is 0.9 (inactive).

For `CC(NC(C)(C)C)C(=O)c1cccc(Cl)c1` (stereo unspecified), which fold change permeability is on record?
The fold change permeability was 1 (inactive).

Which fold change permeability does the source give for `Cc1c(F)cccc1[C@H]1COC(N)=N1` here?
Its fold change permeability is 1 (inactive).

With `COC[C@H]1OC(=O)c2coc3c2[C@@]1(C)C1=C(C3=O)C2CCC(=O)[C@@]2(C)C[C@H]1OC(C)=O` (stereo partly specified) as the compound, how does the fold change permeability read?
The fold change permeability was 1.7 (active).

With `c1ccc(C[N+]23CN4CN(CN(C4)C2)C3)cc1` as the compound, how does the fold change permeability read?
The fold change permeability was 0.7 (active).

With `Cc1nnc2n1-c1sccc1C(c1ccccc1)=NC2` as the compound, how does the fold change permeability read?
Its fold change permeability is 1.1 (inactive).

For `Cc1ccc2c(c1)C1(CCN(CCc3nc(-c4ccccc4)oc3C)CC1)OC(=O)N2`, which fold change permeability is on record?
Its fold change permeability is 1 (inactive).

For `NCCc1ccc(O)cc1`, which fold change permeability is on record?
The fold change permeability was 0.7 (active).

With `COc1ccc(CCNCc2ccc(OC)c3ccccc23)cc1` as the compound, how does the fold change permeability read?
The fold change permeability was 1.7 (active).

With `Oc1ccc2c3c1O[C@H]1c4[nH]c5ccccc5c4C[C@@]4(O)[C@@H](C2)N(CC2CC2)CC[C@]314` as the compound, how does the fold change permeability read?
Its fold change permeability is 1 (inactive).

Which fold change permeability does the source give for `CNCC(O)c1ccc(O)cc1` (stereo unspecified) here?
Its fold change permeability is 0.7 (active).

Which fold change permeability does the source give for `CC(C)[C@H]1CN[C@H](C(=O)O)[C@H]1CC(=O)O` here?
The fold change permeability was 1.1 (inactive).

With `OCc1cnc[nH]1` as the compound, how does the fold change permeability read?
Its fold change permeability is 1.1 (inactive).

With `CN1CC[C@@]2(C)c3cc(OC(=O)Nc4ccccc4)ccc3N(C)[C@@H]12` as the compound, how does the fold change permeability read?
The fold change permeability was 1.4 (active).

Which fold change permeability does the source give for `CNc1ccc2oc(C[C@H]3O[C@@]4(CC[C@H]3C)O[C@H]([C@H](C)C(=O)c3ccc[nH]3)[C@H](C)C[C@H]4C)nc2c1C(=O)O` here?
The fold change permeability was 1.2 (inactive).

Which fold change permeability does the source give for `N#Cc1ccc(N2CCN(C(=O)COc3ccc4[nH]cc(CCN)c4c3)CC2)cc1` here?
Its fold change permeability is 1 (inactive).

Which fold change permeability does the source give for `CN1[C@H]2C[C@H](OC(=O)[C@H](CO)c3ccccc3)C[C@@H]1[C@@H](O)C2` here?
Its fold change permeability is 0.8 (inactive).

For `NCCCP(=O)(O)O`, which fold change permeability is on record?
Its fold change permeability is 1.3 (active).

With `CC(C)N(CCC(C(N)=O)(c1ccccc1)c1ccccn1)C(C)C` (stereo unspecified) as the compound, how does the fold change permeability read?
The fold change permeability was 0.9 (inactive) and 1.3 (active).

Which fold change permeability does the source give for `CC[N+](CC)(CC)CC` here?
Its fold change permeability is 1.1 (inactive).

With `CCCN1CCC[C@@H](c2cccc(O)c2)C1` as the compound, how does the fold change permeability read?
The fold change permeability was 1 (inactive).

Which fold change permeability does the source give for `NCC(CC(=O)O)c1ccc(Cl)cc1` (stereo unspecified) here?
The fold change permeability was 1.1 (inactive).

Which fold change permeability does the source give for `Nc1ccc(CCN2CCN(c3cccc(C(F)(F)F)c3)CC2)cc1` here?
Its fold change permeability is 1.8 (active).

For `CN1C[C@H](CNC(=O)OCc2ccccc2)C[C@@H]2c3cccc4c3c(cn4C)C[C@H]21`, which fold change permeability is on record?
Its fold change permeability is 1.4 (active).

For `CC(C)C[C@H](NP(=O)(O)O[C@@H]1O[C@@H](C)[C@H](O)[C@@H](O)[C@H]1O)C(=O)N[C@@H](Cc1c[nH]c2ccccc12)C(=O)O`, which fold change permeability is on record?
The fold change permeability was 1.4 (active).

Which fold change permeability does the source give for `CC(N)Cc1c[nH]c2ccc(O)cc12` (stereo unspecified) here?
Its fold change permeability is 0.8 (inactive).

With `CC(C)NC(C)Cc1ccc(I)cc1` (stereo unspecified) as the compound, how does the fold change permeability read?
The fold change permeability was 1.8 (active).
